# KCNQ2 inh = rat KCNQ2 potassium channel inhibitors, primary screen, cell-based, CHO-K1, FluxOR thallium flux, B-score; Potassium voltage-gated channel subfamily KQT member 2 (Rattus norvegicus), O88943; 20 min; stronger effect = lower value; B-score at 10 µM; 310,000 tested, 1.1% active; AID 2156, 2009;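 active = fluorescence ratio B-score at most minus 3 library SDs, with starting brightness B-score within 2 library SDs, cut at about -5.5 in these data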
# Target sequence (O88943 whole entry, looked up): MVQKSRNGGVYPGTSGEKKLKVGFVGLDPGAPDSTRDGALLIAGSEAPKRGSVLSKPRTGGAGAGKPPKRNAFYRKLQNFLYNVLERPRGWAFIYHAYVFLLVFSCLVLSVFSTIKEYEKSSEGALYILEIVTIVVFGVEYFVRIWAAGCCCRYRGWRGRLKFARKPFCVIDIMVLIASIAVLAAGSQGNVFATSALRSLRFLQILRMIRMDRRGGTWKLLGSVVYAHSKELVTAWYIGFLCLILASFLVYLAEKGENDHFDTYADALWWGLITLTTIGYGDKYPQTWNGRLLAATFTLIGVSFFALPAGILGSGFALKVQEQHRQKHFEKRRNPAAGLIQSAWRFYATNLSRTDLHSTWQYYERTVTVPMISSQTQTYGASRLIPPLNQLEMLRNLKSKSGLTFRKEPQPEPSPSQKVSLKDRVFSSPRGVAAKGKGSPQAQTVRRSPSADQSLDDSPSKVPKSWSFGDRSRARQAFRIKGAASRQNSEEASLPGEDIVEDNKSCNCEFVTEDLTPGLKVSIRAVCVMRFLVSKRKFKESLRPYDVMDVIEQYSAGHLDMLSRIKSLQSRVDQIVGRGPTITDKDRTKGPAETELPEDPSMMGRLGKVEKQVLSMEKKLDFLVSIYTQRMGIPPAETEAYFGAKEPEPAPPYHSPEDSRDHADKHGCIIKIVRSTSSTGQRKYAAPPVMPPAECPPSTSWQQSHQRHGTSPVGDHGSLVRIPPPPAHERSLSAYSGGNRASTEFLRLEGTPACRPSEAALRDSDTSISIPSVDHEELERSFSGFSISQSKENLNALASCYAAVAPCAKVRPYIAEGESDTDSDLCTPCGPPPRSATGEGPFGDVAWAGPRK
# KCNQ2 pot = potentiators of rat KCNQ2 potassium channel; Potassium voltage-gated channel subfamily KQT member 2 (Rattus norvegicus), O88943; CHO-K1 KCNQ2, FluxOR thallium flux fluorescence; stronger effect = higher value; B-score at 10 µM; 310,000 tested, 0.54% active;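 active = fluorescence ratio B-score at least 3 SD of library B-scores, with initial fluorescence B-score within 3 of them, cut at about 5.3 in these data; same plate scores as AID 2156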;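 note: B-score of peak minus minimum over baseline fluorescence ratio after K+ and Tl+ stimulus; positive B-score means potentiation of KCNQ2 with more thallium influx and brighter signal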
# Numbers without * were called inactive; i = inactive; . = no result given. In the library only some 1.6% were active in any assay of this set; here they are far more common.
SMILES,KCNQ2 inh,KCNQ2 pot
CCOc1ccc(-c2nc(C#N)c(N3CCN(Cc4ccccc4)CC3)o2)cc1,-6.2*,-6.2
COc1ccc2c(c1)CCC(C)N2C(=O)C(=O)c1c[nH]c2ccccc12 (centres undefined),i,.
Nc1c(C(=O)c2ccccc2)sc2snc(SCC(=O)c3ccccc3)c12,-6*,-6
CC(C)C(=O)N1CCN(c2ccccc2NC(=O)c2cccc(Cl)c2)CC1,-6.6*,-6.6
Cc1cc(OCC(=O)C(C)(C)C)c2c(-c3ccccc3)cc(=O)oc2c1,i,.
COc1ccccc1C1CN(c2ccc(F)cc2F)N=C1c1cccs1 (centres undefined),-7.8*,-7.8
O=C(CN1CCN(S(=O)(=O)c2cc(Cl)ccc2Cl)CC1)Nc1ccc2c(c1)OCCO2,i,.
CCCn1c(C)nnc1SCC(=O)NC1CCCCC1,i,.
COc1ccccc1C(=O)NC(=O)COC(=O)Cn1cnc2c1c(=O)n(C)c(=O)n2C,i,.
O=C(C1=NNCC1c1ccccc1)C1CO1 (centres undefined),i,0.32
COc1cc(C(=S)N2CCCCC2)ccc1OCC(=O)N1CCCC1,i,0.68
CN(Cc1c(C(=O)N(C)Cc2ccccc2)nc2ccccn12)CC1Cc2ccccc2O1 (centres undefined),i,.
Cc1ccc(OCCC(=O)OCC(=O)NC(=O)c2ccccc2)cc1,i,0.07
CC(NC(=O)c1ccc(Br)cc1)C(=O)NC1=NCCS1 (centres undefined),i,7.4*
Cn1c(=O)c2cc(S(=O)(=O)NCCC(=O)NCC3CCCO3)ccc2n(C)c1=O (centres undefined),i,1.1
O=C(CSc1nc(N2CCCCC2)nc(N2CCCCC2)n1)N1CCc2ccccc21,i,14*
COc1ccc(Cc2c(Cl)ncnc2Cl)cc1,i,.
COCCSc1ccccc1C(=O)Nc1nnc(COC)s1,i,.
CC(C)(C)C(=O)[C@H]1[C@H](c2ccccc2)[C@@]2(N=C(c3ccccc3)OC2=O)C2c3ccccc3C=NN21 (some centres undefined),-6.2*,-6.2
CCOC(=O)C1C(=O)C=C(c2ccc([N+](=O)[O-])cc2)CC1c1ccccc1 (centres undefined),i,.
O=C(CSc1nnc(Cn2c(=O)sc3ccccc32)n1-c1ccccc1)Nc1nccs1,i,.
CN(C)CCCn1c(NC(=O)C2CCCCC2)nc2ccccc21,i,0.81
CCOC(CNC(=O)C1CCN(S(=O)(=O)c2ccc3nc4c(c(C(=O)O)c3c2)CCCCC4)CC1)OCC,i,1.1
CCCC(=O)Nc1cccc(C(=O)Nc2ccccc2OCC)c1,i,.
Cc1oc(-c2ccccc2F)nc1CN1CCC(C(=O)NC2CCCCCCC2)CC1,i,.
SMILES,KCNQ2 inh,KCNQ2 pot
O=C(Nc1ccc2[nH]c(=S)sc2c1)c1ccccc1,i,16*
CCCOc1ccccc1NC(=O)c1c(-c2ccccc2)noc1C,-6.1*,-6.1
O=C(Nc1ccc(Cl)cc1)Nc1ccc(N2CCOCC2)cc1,i,.
O=c1[nH]c(-c2ccc(Cl)cc2)cs1,i,.
CC1CCc2c(sc(NC(=O)CN3CCN(C(=O)c4ccco4)CC3)c2C#N)C1 (centres undefined),i,2.6
Oc1cc2c(cc1CN1CCN(c3cccc(C(F)(F)F)c3)CC1)CCC2,-7.3*,-7.3
O=C(NCCCc1ccccc1)[C@@H]1Cc2ccccc2CN1,i,.
CCOC(=O)c1c(NC(=S)NCCc2ccccc2)sc2c1CC(C(C)C)OC2 (centres undefined),i,7.5*
Cc1ccc(C)c(NS(=O)(=O)c2cc(C(=O)NCCSC3CCCCC3)ccc2C)c1,i,.
Cc1ccccc1CN1CCN(C(=O)CC(C)C)CC1,i,.
COc1ccc(-c2cc(C(=O)N3CCN(c4ccccc4F)CC3)c3ccccc3n2)c(OC)c1,-8*,-8
COc1ccc([C@@H]2COc3c(ccc4c3C=CC(C)(C)O4)C2)c(OC)c1,-6.3*,-6.3
COc1ccc(-n2c(C)c(C)c3c(NCCCO)ncnc32)cc1,i,.
O=C(Nc1ccc(F)cc1)NC1CCCCCCC1,i,1.1
COC(=O)/C(=C\c1cc(OC)c(OC)c(OC)c1)c1nc2ccccc2[nH]1,i,.
CCn1c(CSCc2ccc(C)cc2)nnc1SCC(=O)N1CCN(c2ccccc2)CC1,-7.8*,-7.8
Cc1ccc(OCc2cc(C(=O)N(C)Cc3cnc4ccccn34)no2)cc1C,i,1.6
Cc1ccc(/C=N/n2c(COc3ccccc3)n[nH]c2=S)cc1,i,.
Cc1ccc2c(c1)cc(CN(Cc1cccs1)C(=O)c1ccco1)c1nnnn12,i,1.8
O=C(O)c1cc(-c2ccccc2)nn1CC1CC(c2cccnc2)=NO1 (centres undefined),i,1.3
CCOC(=O)c1c(NC(NC(C)=O)C(Cl)(Cl)Cl)sc2c1CCCC2 (centres undefined),-6.5*,-6.5
Cc1ccccc1-n1nc2c(c1NC(=O)c1cc3ccccc3o1)CS(=O)(=O)C2,-7.6*,-7.6
COc1ccc(CCN2C(=O)CSC2=Nc2ccc(C(C)C)cc2)cc1OC,i,0.04
O=C(NCc1ccccc1)C1CCN(c2nc(-c3ccccc3)nc3c2CCC3)CC1,-5.8*,-5.8
O=C(NCc1ccccc1)NC1(C(=O)N2CCN3CCCC3C2)CCCCC1 (centres undefined),i,1.6
SMILES,KCNQ2 inh,KCNQ2 pot
O=C(Cn1ncc2c3ccccc3n(Cc3ccccc3)c2c1=O)NC1CCCC1,i,.
Cc1ccc(NCc2nnc(SCC(=O)c3ccccc3)n2Cc2ccco2)c(C)c1,-7.8*,-7.8
COc1ccccc1C1CC(c2cccs2)=NN1C(=O)CCC(=O)O (centres undefined),i,0.69
Cc1ccccc1C1NC(=O)Cc2ccccc21 (centres undefined),i,0.31
COc1c(Cl)cc(-c2noc(C)c2C(=O)NCc2ccc3c(c2)OCO3)cc1Cl,i,14*
COc1ccc(NC(=O)c2ccc(Br)o2)cc1,i,0.29
CC(=O)c1ccc(NC(=O)CSc2nc(=O)cc(N)n2-c2ccccc2)cc1,i,0.24
CNC(=O)C(=O)NCC1OCCN1S(=O)(=O)c1ccc(OC)c(OC)c1 (centres undefined),i,.
COc1ccc2oc(C(=O)N3CCN(c4ncccn4)CC3)c(C)c2c1,i,0.12
COc1cc(/C=C(/C(=O)c2cccs2)c2nc3ccccc3[nH]2)ccc1O,-7.6*,-7.6
COc1ccccc1C(=O)C1CCCN(C(=O)c2snnc2C)C1 (centres undefined),i,0.89
Cn1c(=O)c2c(SCC(=O)Nc3nccs3)nc(C3CC3)nc2n(C)c1=O,i,0.34
CC(C)(O)c1ccccc1CC[C@@H](SCC1(CC(=O)O)CC1)c1cccc(/C=C/c2ccc3ccc(Cl)cc3n2)c1,-6.4*,-6.4
O=C(Nc1ccccc1N1CCCCC1)c1ncoc1-c1cccc(F)c1,-5.8*,-5.8
COc1ccc(-c2cc(C3CCN(C(=O)OC(C)(C)C)CC3)[nH]n2)cc1,i,.
COc1cccc(NC(=O)c2nc(SC)ncc2Cl)c1,i,0.34
C=CCn1c(=O)c(C(=O)Nc2cccnc2)c(O)c2ccccc21,i,.
Cn1c(CSc2ncccn2)nnc1SCC(=O)N1CCCC1,-6.3*,-6.3

# Assay outcomes deposited in PubChem by Johns Hopkins Ion Channel Center.
